# In PubChem BioAssay (NCI):
# The panel holds about 79,000 compounds, 15% with a hit somewhere; the sample as a whole holds those more often. A number with no mark means an inactive call. Calls of active or inactive are those of the source. Cut-off read from the data, not from the text of the source: active = growth inhibition above about 70%; inactive = the rest.
# Tests used:
# [1] = NCI Yeast Anticancer Drug Screen. Data for the rad50 strain (AID 155);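 note: 0% = growth of vehicle-only cultures of the same strain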; conditions: S. cerevisiae rad50 strain growth inhibition, hits give high values
# How it was run: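 Vehicle-treated cultures provide the reference for the growth inhibition reported for compound-exposed, repair-deficient yeast.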
# [2] = NCI Yeast Anticancer Drug Screen. Data for the mec2-1 strain (AID 157); conditions: S. cerevisiae mec2-1 strain, hits give high values
# How it was run: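 Yeast mec2-1 mutant treated with compound. Readout: growth inhibition vs vehicle controls.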
# [3] = NCI Yeast Anticancer Drug Screen. Data for the sgs1 mgt1 strain (AID 161);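 note: 0% = growth of cultures given vehicle only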; conditions: S. cerevisiae sgs1 mgt1 strain, hits give high values
# How it was run: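 Test agents were incubated with a DNA-repair-mutant yeast strain. Growth was then read and compared against vehicle-treated controls.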
# [4] = NCI Yeast Anticancer Drug Screen. Data for the cln2 rad14 strain (AID 165);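 note: 0% = growth equal to vehicle treated cultures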; conditions: S. cerevisiae cln2 rad14 strain, hits give high values
# How it was run: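 cln2 rad14 yeast strain; compound exposure; growth inhibition read vs vehicle controls.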
# [5] = NCI Yeast Anticancer Drug Screen. Data for the bub3 strain (AID 167); conditions: S. cerevisiae bub3 mutant strain, hits give high values
# How it was run: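 Mutant yeast screening strain plus compound; vehicle-treated cultures serve as the 0% inhibition reference.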
# [6] = NCI Yeast Anticancer Drug Screen. Data for the mlh1 rad18 strain (AID 175); conditions: S. cerevisiae mlh1 rad18 strain growth inhibition, hits give high values
# How it was run: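 Yeast w/ defined DNA-repair lesions; compound exposure; growth vs vehicle controls → % inhibition.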
# [7] = at 5.0 µM (retest, dose inferred, filed as 0.5)
# [8] = at 50.0 µM (retest, dose inferred, filed as 5.0)
Compound,"growth inhibition [1, 7]","growth inhibition [1, 8]",growth inhibition ([1]; at 50.0 µM),"growth inhibition [2, 7]","growth inhibition [2, 8]",growth inhibition ([2]; at 50.0 µM),"growth inhibition [3, 7]","growth inhibition [3, 8]",growth inhibition ([3]; at 50.0 µM),"growth inhibition [4, 7]","growth inhibition [4, 8]",growth inhibition ([4]; at 50.0 µM),"growth inhibition [5, 7]","growth inhibition [5, 8]",growth inhibition ([5]; at 50.0 µM),"growth inhibition [6, 7]","growth inhibition [6, 8]",growth inhibition ([6]; at 50.0 µM)
O=C(Nc1ccccc1Cl)c1cccnc1,-146%,-174%,6.55%,-48%,-56%,14.8%,-56%,-70%,9.25%,-48%,-63%,51.6%,-63%,-81%,-7.4%,-112%,-123%,4.45%
COc1ccc2c(c1)C=C([N+](=O)[O-])C(C1OC(C)(C)OC1C1COC(C)(C)O1)O2 (stereo not given),17%,12%,7.3%,22%,24%,65.2%,24%,14%,16.5%,19%,11%,45.1%,48%,43%,0.6%,24%,21%,19.8%
COC(=O)c1cc[nH]c(=O)c1,-150%,-166%,9.2%,-48%,-56%,12.2%,-62%,-68%,11.4%,-55%,-70%,-18.8%,-71%,-86%,0.55%,-138%,-122%,60.8%
CCN(CC)CCCNc1cc(C)nc2c1ccc1c2ccc2c(NCCCN(CC)CC)cc(C)nc21,-4%,92% (active),61.9%,-2%,75% (active),97.8% (active),-1%,78% (active),65.8%,-7%,82% (active),73.7% (active),-4%,97% (active),96.7% (active),-4%,81% (active),94.2% (active)
Nc1ncc(C(=O)c2ccccc2)cc1[N+](=O)[O-],-142%,-110%,-5.7%,-44%,-37%,21.8%,-61%,-45%,-5.95%,-56%,-22%,38.9%,-76%,-58%,-2.9%,-138%,-87%,-0.8%
COC(=O)c1c(C)cccc1C1CN=NC12Cc1ccc(C)c(C)c1C2=O (stereo not given),2%,31%,61%,0%,47%,43.2%,13%,56%,68.5%,1%,44%,54.1%,8%,81% (active),78.7% (active),-1%,57%,72.8% (active)
O=C(COc1ccccc1)Oc1c(Cl)c(Cl)c(Cl)c(Cl)c1Cl,23%,94% (active),94% (active),28%,97% (active),98% (active),34%,98% (active),96% (active),10%,97% (active),96% (active),11%,96% (active),98.3% (active),23%,97% (active),97.5% (active)
Cn1c2nc(-[n+]3ccc(-c4ccccc4)cc3)nc-2c([O-])n(C)c1=O,3%,3%,-7.35%,-3%,8%,2.95%,1%,-4%,9.9%,-3%,1%,72.3% (active),-1%,-3%,-2%,-1%,16%,-7.5%
O=C(Nc1nnc(-c2ccccc2)s1)c1cc(=O)c2cc(Cl)ccc2o1,-3%,45%,99.3% (active),0%,58%,99.7% (active),-3%,78% (active),99.5% (active),6%,62%,98.8% (active),4%,77% (active),99.4% (active),2%,71% (active),98.9% (active)
COC(=O)Cn1/c(=N\N=C(/C)c2ccc(C)cc2)sc2ccccc21,-13%,7%,35%,-2%,-2%,26.7%,-10%,28%,40.4%,-10%,16%,15.3%,-11%,11%,35.9%,-20%,36%,40.6%
